Results filed as inconclusive are left out. Calls of active or inactive are those of the source. Rule for the calls: active = hit-call score of the fitted dose curve at least 0.9, where 1 is the maximum; inconclusive = response in the unintended direction; inactive = score below 0.9.

Sequence of guinea pig Sigma Receptor, Non-selective Binding, SIGMAR1 (gene 100135589) (Q60492 whole entry, looked up): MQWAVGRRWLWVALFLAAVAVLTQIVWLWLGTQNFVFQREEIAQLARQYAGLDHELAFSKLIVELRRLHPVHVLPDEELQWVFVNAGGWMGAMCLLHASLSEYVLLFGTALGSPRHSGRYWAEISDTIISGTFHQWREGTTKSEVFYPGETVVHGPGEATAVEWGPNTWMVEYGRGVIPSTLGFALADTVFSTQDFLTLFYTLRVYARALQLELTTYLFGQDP

The first assay deals with guinea pig Sigma Receptor, Non-selective Binding, SIGMAR1 (gene 100135589) (UniProt Q60492). Briefly: NVS_OR_gSIGMA_NonSelective: NovaScreen (NVS) Nuclear Receptor Binding Assay for guinea pig Sigma Receptor, Non-selective Binding (AID 2283367). The method, boiled down:
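Radioligand displacement on guinea pig brain membranes, read by filter-based scintillation counting 1 h after dosing. Loss of signal versus DMSO; initial duplicate single-point screen at 25 uM, actives followed in concentration series.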
Turning to `c1ccc2[nH]cnc2c1`, the compound was called inactive. In the case of `CC(C=O)Cc1ccc(C(C)(C)C)cc1` (stereo unspecified), the AC50 was 2.97 µM (active). Take `CN(c1nccc(=O)[nH]1)C1CCN(c2nc3ccccc3n2Cc2ccc(F)cc2)CC1`: the AC50 was 0.976 µM (active). On the same count and under the same terms, the same measure for `C1=CC2C3C=CC(C3)C2C1` (stereo unspecified): 13 µM (active). Same read-out and setting: with `COc1ccc(CCN2CCC(Nc3nc4ccccc4n3Cc3ccc(F)cc3)CC2)cc1` the figure was 1.24 µM (active). Regarding `CCOCCOCCOCC`, the AC50 is 4.87 µM (active).

In another assay the test system is guinea pig Dopamine Transporter (DAT), gene 100714898. Briefly: NVS_TR_gDAT: NovaScreen (NVS) Transporter Assay for guinea pig Dopamine Transporter (DAT) (AID 2283369).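 Note: active compounds lower bound radioligand signal relative to DMSO.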 In a few lines:
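Scintillation counts of filter-retained radioligand report binding to guinea pig striatal membranes after 2 h. Activity scored as signal loss relative to DMSO, first at 25 uM in duplicate, then in concentration series to 50 uM.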
In the case of `CCN(CCC#N)c1ccc(N=Nc2ccc([N+](=O)[O-])cc2)cc1`, the call was inactive. `CN(C)C(=S)SC(=S)N(C)C`: the AC50 was 6.19 µM (active). Turning to `CN(c1nccc(=O)[nH]1)C1CCN(c2nc3ccccc3n2Cc2ccc(F)cc2)CC1`, the AC50 is 1.76 µM (active). `ClC(c1ccccc1)(c1ccccc1)c1ccccc1`: the compound was called inactive. For the compound `CC(C)(C)CC(C)(C)c1ccc(OCCOCC[N+](C)(C)Cc2ccccc2)cc1`, the AC50 is 1.75 µM (active). As to `COc1ccc(CCN2CCC(Nc3nc4ccccc4n3Cc3ccc(F)cc3)CC2)cc1`, the AC50 is 4.41 µM (active). Same read-out and setting: with `O=C1OC[C@H](Cc2cccc(O)c2)[C@H]1Cc1cccc(O)c1` the figure was 0.771 µM (active).

Another assay deals with Peroxisome proliferator-activated receptor gamma (Homo sapiens) (UniProt P37231). Put plainly: NVS_NR_hPPARg: NovaScreen (NVS) Nuclear Receptor Binding Assay for human Peroxisome Proliferator-activated Receptor gamma (PPARg) (AID 2283370). The method, boiled down: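 Chemicals were tested first in duplicate at 25 uM, then in concentration series if active. Binding to cell-free PPARg protein was measured by fluorescence polarization after 2 h, with loss of signal scored against DMSO.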
Sequence of Peroxisome proliferator-activated receptor gamma (Homo sapiens) (P37231 whole entry, looked up): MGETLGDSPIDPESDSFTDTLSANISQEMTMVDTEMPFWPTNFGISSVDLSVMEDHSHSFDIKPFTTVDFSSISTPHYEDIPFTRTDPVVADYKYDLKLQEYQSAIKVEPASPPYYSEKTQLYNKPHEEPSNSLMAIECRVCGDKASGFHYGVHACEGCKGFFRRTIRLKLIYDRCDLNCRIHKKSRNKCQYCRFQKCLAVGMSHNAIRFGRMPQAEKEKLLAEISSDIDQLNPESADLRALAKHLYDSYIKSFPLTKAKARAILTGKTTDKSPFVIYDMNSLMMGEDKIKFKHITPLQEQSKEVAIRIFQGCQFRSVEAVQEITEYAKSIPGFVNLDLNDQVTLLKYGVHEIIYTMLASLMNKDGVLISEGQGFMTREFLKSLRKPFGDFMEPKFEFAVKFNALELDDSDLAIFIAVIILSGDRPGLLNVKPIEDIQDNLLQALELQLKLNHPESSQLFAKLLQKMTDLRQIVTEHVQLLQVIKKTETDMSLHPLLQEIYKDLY
As for `CC(C)NCC(O)COc1ccc(CC(N)=O)cc1` (stereo unspecified), the outcome was inactive. With `CCCC(=O)OC(C)(C)Cc1ccccc1`, the AC50 was 13.4 µM (active).

Take `CCCCCCCCCCCC(=O)OCC(O)CO` (stereo unspecified): the outcome was inactive. For the compound `CC(C)CCCCCCCCCCCCCCC(=O)O`, the outcome was inactive. Turning to `C=C[Si]1(C)O[Si](C)(C=C)O[Si](C)(C=C)O[Si](C)(C=C)O1` (stereo unspecified), the outcome was inactive. In the case of `CCOC(=O)c1ccc(N)cc1`, the AC50 is 41.6 µM (active). As to `CCc1cc(C(C)(C)C)c(O)c(C(C)(C)C)c1`, the compound was called inactive. Still for that read-out and setting: the same measure for `O=CCc1ccccc1`: “inactive”; for `CC(=O)O[C@H]1C[C@@H]2CC[C@@]1(C)C2(C)C`: “inactive”; for `C=CC(C)(O)CCC=C(C)C` (stereo unspecified): “inactive”. Regarding `C=C1C[C@]23C[C@@]1(O)CC[C@H]2[C@@]12C=C[C@H](O)[C@@](C)(C(=O)O1)[C@H]2[C@@H]3C(=O)O`, the compound was classed as inactive. For `C[C@H]1O[C@@H](O[C@H]2[C@@H](O)C[C@H](O[C@H]3[C@@H](O)C[C@H](O[C@H]4CC[C@@]5(C)[C@H](CC[C@@H]6[C@@H]5C[C@@H](O)[C@]5(C)[C@@H](C7=CC(=O)OC7)CC[C@]65O)C4)O[C@@H]3C)O[C@@H]2C)C[C@H](O)[C@@H]1O`, the compound was classed as inactive. For the compound `C1=CC2C3C=CC(C3)C2C1` (stereo unspecified), the concentration at half-maximal activity (AC50) was 2.39 µM (active). As to `Nc1ccccc1[N+](=O)[O-]`, the call was inactive.

Turning to `CCCCCCC(C)(C)S`, the compound was classed as inactive.

Regarding `CC(C)C[C@H](NC(=O)OCC1c2ccccc2-c2ccccc21)C(=O)O`, the AC50 is 46.6 µM (active). In the case of `CN(C)c1cccc(O)c1`, the call was inactive. The same measure, in the same setting: with `CCc1cc(Cc2cc(CC)cc(C(C)(C)C)c2O)c(O)c(C(C)(C)C)c1` the entry was “inactive”.

The record behind these values is PubChem BioAssay (EPA / NIEHS).
